Experimental findings from PubChem BioAssay AID488922 (Johns Hopkins Ion Channel Center, 2010) are described below.

Out of some 310,000 compounds screened, about 3,800 (1.2%) were called active. The sample holds actives, similar compounds and a random draw of the others, so the mix is not that of the screen.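 How the source made its calls: active means ratio B-score over 3 SD below the library mean, with starting fluorescence within 5 SD of its mean; inactive means the rest, inconclusive results apart.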

The test deals with Potassium channel subfamily K member 9 (Homo sapiens) (UniProt Q9NPC2). Briefly: KCNK9 potassium channel inhibitors, primary screen, HEK293 cells, thallium flux (AID 488922).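 On B-score: negative B-score means less thallium flux so channel inhibition.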 Particulars: HEK293 KCNK9, FluxOR thallium flux fluorescence, at 10 µM; active compounds read low.
Potassium channel subfamily K member 9 (Homo sapiens), sequence (Q9NPC2 whole entry, looked up): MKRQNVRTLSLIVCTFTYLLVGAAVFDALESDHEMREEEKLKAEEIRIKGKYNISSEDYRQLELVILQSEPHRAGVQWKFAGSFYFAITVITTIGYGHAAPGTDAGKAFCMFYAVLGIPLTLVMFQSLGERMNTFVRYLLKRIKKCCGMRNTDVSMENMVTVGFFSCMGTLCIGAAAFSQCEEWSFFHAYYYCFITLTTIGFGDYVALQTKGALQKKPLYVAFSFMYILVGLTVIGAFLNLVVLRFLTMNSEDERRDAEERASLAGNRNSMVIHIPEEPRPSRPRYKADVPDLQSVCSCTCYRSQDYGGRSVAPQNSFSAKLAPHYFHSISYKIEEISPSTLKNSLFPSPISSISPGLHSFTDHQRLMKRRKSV
As to `CC(C)(C)n1nnnc1C(c1ccc(F)cc1)N1CCN(Cc2ccc3c(c2)OCO3)CC1` (configuration not stated), the B-score result was “inactive”.
In the case of `Cc1ccccc1C(=O)Nc1ccccc1NC(=O)c1ccccc1C`, the B-score entry was “inactive”.
To `Cc1cc(C)c(C)c(S(=O)(=O)Nc2ccc(O)cc2)c1C` belongs “inactive”; to `CC(C)[C@@H](NC(=O)OC(C)(C)C)C(=O)NCC1CCC(C(=O)N[C@@H](Cc2ccccc2)C(=O)O)CC1` (some centres not stated), “inactive”.
With `O=C(C1CC1)N1CCN=C1SCc1ccc(Cl)cc1`, the B-score entry was “inactive”.
`O=C(N/N=C/c1ccccn1)c1cccc(NC(=O)c2ccc(Cl)cc2)c1`: the B-score is -8.92 (active).
In the case of `Cc1nc2nc(SCC(=O)Nc3cccc(F)c3)[nH]c2cc1Br` it was “inactive”; in that of `CCOc1ccc2[nH]c(=O)c(CN(Cc3nnnn3Cc3ccccc3)CC3CCCO3)cc2c1` (configuration not stated), “inactive”.
To `CCCCN(C(=O)COc1ccc(NC(C)=O)cc1)C1CCS(=O)(=O)C1` (configuration not stated) belongs “inactive”.
As for `Cc1ccc(C(=O)NC2CCN(C(=O)Nc3ccc(F)cc3)CC2)cc1`, the B-score result is “inactive”.
In the case of `COc1ccc(-c2nc3c(s2)CCc2onc(-c4ccc(OC)cc4)c2-3)cc1` it was “inactive”.
In the case of `Cc1cccc2cc(CN(Cc3nnnn3Cc3ccccc3)C3CCCC3)c(=O)[nH]c12` it was -11.5 (active); in that of `Cn1nc(C(F)(F)F)c2cc(C(=O)N3CCOCC3)sc21`, “inactive”.
In the case of `C=CCn1c(SCc2ccc(C(=O)NCCO)cc2)nc2ccccc2c1=O` it was “inactive”; in that of `Cc1c(C(=O)NC2CCCCC2)oc2ccccc12`, “inactive”; in that of `CCOc1ccccc1NC(=S)N1CCN(c2cccc(C)c2C)CC1`, -6.79 (active).
Regarding `O=P(O)(CN1CCCCCC1)C1Cc2ccccc2C1`, the B-score result was “inactive”.
Take `O=C(O)/C=C/C(=O)NNc1ccc([N+](=O)[O-])cc1`: the B-score result is “inactive”.
For the compound `Cc1cc(C=O)c(C)n1-c1ccc(NC2CCCCC2)c([N+](=O)[O-])c1`, the B-score is -24.9 (active).
To `O=C(CSc1ncn[nH]1)NCc1ccc2c(c1)OCO2` belongs “inactive”; to `COc1ccccc1C1C(C#N)=C(N)Oc2c1c(-c1ccccc1)nn2-c1ccccc1` (configuration not stated), “inactive”.
To `O=C(NN1C(=O)C2C3C=CC(O3)C2C1=O)c1ccccc1` (configuration not stated) belongs “inactive”; to `Cc1ccc(O)c(CNc2nc3ccccc3n2C)c1`, “inactive”; to `COc1ccccc1N1CCN(c2ccc([N+](=O)[O-])nc2)CC1`, “inactive”.
With `CCN(C(=O)c1ccc(Br)cc1)c1ccccc1`, the B-score result was “inactive”.
To `O=C(OCCOCn1cc(Br)c(=O)[nH]c1=O)c1ccccc1` belongs “inactive”; to `CCOC(=O)c1nnn2c3ccccc3c(=O)n(C)c12`, “inactive”.
For the compound `CCOC(=O)CSc1nc2c(sc(=S)n2CCc2ccccc2)c(=O)n1Cc1ccco1`, the B-score is -8.91 (active).
In the case of `CCSc1nsc(NC(=O)Nc2cccc(C(C)=O)c2)n1`, the B-score entry is “inactive”.
In the case of `O=C(Nn1c(SCc2ccc([N+](=O)[O-])cc2)nc2ccccc2c1=O)c1ccc(F)cc1` it was -8.82 (active).
To `O=C(Nn1cnnc1)c1cc(Cl)ccc1Cl` belongs “inactive”.
To `CCSc1nnc(-c2cc3c(s2)-c2ccccc2CC3)o1` belongs “inactive”.
